Data on 33 molecules can be found in publication PMC9911399, “Two distinct binding modes provide the RNA-binding protein RbFox with extraordinary sequence specificity”.

The chains are these.
T1: RBFOX1 RRM RbFoxmut (Fox-RRM*) (Homo sapiens, UniProt Q9NWB1 109-208, R118D;E147R;N151S;E152T)
T1 sequence: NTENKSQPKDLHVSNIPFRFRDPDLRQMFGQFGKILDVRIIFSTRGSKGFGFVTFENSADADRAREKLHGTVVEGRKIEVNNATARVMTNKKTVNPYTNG

B1: ACGGAAU (DNA:RNA)
RNA: GGGAGACCGGAAUUCAGAUUGUCCACGGAAUUUAAAUCCCGUCGUAGCCACCA
DNA 1: CAATCTGAATTCCGGTCTCCC
DNA 2: TGGTGGCTACGACGGGATT
B2: AUGUUAC (DNA:RNA)
RNA: B1 RNA with C26U, G28U, A29U, U31C
DNA 1: CAATCTGAATTCCGGTCTCCC
DNA 2: TGGTGGCTACGACGGGATT
B3: CGGGGCG (DNA:RNA)
RNA: B1 RNA with A25C, C26G, A29G, A30C, U31G
DNA 1: CAATCTGAATTCCGGTCTCCC
DNA 2: TGGTGGCTACGACGGGATT
B4: AAGAGAA (DNA:RNA)
RNA: B1 RNA with C26A, G28A, A29G, U31A
DNA 1: CAATCTGAATTCCGGTCTCCC
DNA 2: TGGTGGCTACGACGGGATT
B5: GAGUAUG (DNA:RNA)
RNA: B1 RNA with A25G, C26A, G28U, A30U, U31G
DNA 1: CAATCTGAATTCCGGTCTCCC
DNA 2: TGGTGGCTACGACGGGATT
B6: AAGAUUG (DNA:RNA)
RNA: B1 RNA with C26A, G28A, A29U, A30U, U31G
DNA 1: CAATCTGAATTCCGGTCTCCC
DNA 2: TGGTGGCTACGACGGGATT
B7: AGAUUGU (DNA:RNA)
RNA: B1 RNA with C26G, G27A, G28U, A29U, A30G
DNA 1: CAATCTGAATTCCGGTCTCCC
DNA 2: TGGTGGCTACGACGGGATT
B8: AAGAAUG (DNA:RNA)
RNA: B1 RNA with C26A, G28A, A30U, U31G
DNA 1: CAATCTGAATTCCGGTCTCCC
DNA 2: TGGTGGCTACGACGGGATT
B9: GUUAAUG (DNA:RNA)
RNA: B1 RNA with A25G, C26U, G27U, G28A, A30U, U31G
DNA 1: CAATCTGAATTCCGGTCTCCC
DNA 2: TGGTGGCTACGACGGGATT
B10: GAGAGUA (DNA:RNA)
RNA: B1 RNA with A25G, C26A, G28A, A29G, A30U, U31A
DNA 1: CAATCTGAATTCCGGTCTCCC
DNA 2: TGGTGGCTACGACGGGATT
B11: AGAAAUG (DNA:RNA)
RNA: B1 RNA with C26G, G27A, G28A, A30U, U31G
DNA 1: CAATCTGAATTCCGGTCTCCC
DNA 2: TGGTGGCTACGACGGGATT
B12: AGAAUGU (DNA:RNA)
RNA: B1 RNA with C26G, G27A, G28A, A29U, A30G
DNA 1: CAATCTGAATTCCGGTCTCCC
DNA 2: TGGTGGCTACGACGGGATT
B13: GGAAAUG (DNA:RNA)
RNA: B1 RNA with A25G, C26G, G27A, G28A, A30U, U31G
DNA 1: CAATCTGAATTCCGGTCTCCC
DNA 2: TGGTGGCTACGACGGGATT
B14: GGGAAUG (DNA:RNA)
RNA: B1 RNA with A25G, C26G, G28A, A30U, U31G
DNA 1: CAATCTGAATTCCGGTCTCCC
DNA 2: TGGTGGCTACGACGGGATT
B15: GAGUAUC (DNA:RNA)
RNA: B1 RNA with A25G, C26A, G28U, A30U, U31C
DNA 1: CAATCTGAATTCCGGTCTCCC
DNA 2: TGGTGGCTACGACGGGATT
B16: UCAUCAU (DNA:RNA)
RNA: B1 RNA with A25U, G27A, G28U, A29C
DNA 1: CAATCTGAATTCCGGTCTCCC
DNA 2: TGGTGGCTACGACGGGATT
B17: UGCGCUU (DNA:RNA)
RNA: B1 RNA with A25U, C26G, G27C, A29C, A30U
DNA 1: CAATCTGAATTCCGGTCTCCC
DNA 2: TGGTGGCTACGACGGGATT
B18: AUGACGC (DNA:RNA)
RNA: B1 RNA with C26U, G28A, A29C, A30G, U31C
DNA 1: CAATCTGAATTCCGGTCTCCC
DNA 2: TGGTGGCTACGACGGGATT
B19: CACUACU (DNA:RNA)
RNA: B1 RNA with A25C, C26A, G27C, G28U, A30C
DNA 1: CAATCTGAATTCCGGTCTCCC
DNA 2: TGGTGGCTACGACGGGATT
B20: CAUAUAU (DNA:RNA)
RNA: B1 RNA with A25C, C26A, G27U, G28A, A29U
DNA 1: CAATCTGAATTCCGGTCTCCC
DNA 2: TGGTGGCTACGACGGGATT
B21: CGAAACU (DNA:RNA)
RNA: B1 RNA with A25C, C26G, G27A, G28A, A30C
DNA 1: CAATCTGAATTCCGGTCTCCC
DNA 2: TGGTGGCTACGACGGGATT
B22: GAGACCG (DNA:RNA)
RNA: B1 RNA with A25G, C26A, G28A, A29C, A30C, U31G
DNA 1: CAATCTGAATTCCGGTCTCCC
DNA 2: TGGTGGCTACGACGGGATT
B23: CGGAAUG (DNA:RNA)
RNA: B1 RNA with A25C, C26G, G28A, A30U, U31G
DNA 1: CAATCTGAATTCCGGTCTCCC
DNA 2: TGGTGGCTACGACGGGATT
B24: ACGAUUG (DNA:RNA)
RNA: B1 RNA with G28A, A29U, A30U, U31G
DNA 1: CAATCTGAATTCCGGTCTCCC
DNA 2: TGGTGGCTACGACGGGATT
B25: GUAAAUG (DNA:RNA)
RNA: B1 RNA with A25G, C26U, G27A, G28A, A30U, U31G
DNA 1: CAATCTGAATTCCGGTCTCCC
DNA 2: TGGTGGCTACGACGGGATT
B26: ACGAAUC (DNA:RNA)
RNA: B1 RNA with G28A, A30U, U31C
DNA 1: CAATCTGAATTCCGGTCTCCC
DNA 2: TGGTGGCTACGACGGGATT
B27: GAGAUUG (DNA:RNA)
RNA: B1 RNA with A25G, C26A, G28A, A29U, A30U, U31G
DNA 1: CAATCTGAATTCCGGTCTCCC
DNA 2: TGGTGGCTACGACGGGATT
B28: GAGCAUG (DNA:RNA)
RNA: B1 RNA with A25G, C26A, G28C, A30U, U31G
DNA 1: CAATCTGAATTCCGGTCTCCC
DNA 2: TGGTGGCTACGACGGGATT
B29: GAGCAUC (DNA:RNA)
RNA: B1 RNA with A25G, C26A, G28C, A30U, U31C
DNA 1: CAATCTGAATTCCGGTCTCCC
DNA 2: TGGTGGCTACGACGGGATT
B30: GAGAAUG (DNA:RNA)
RNA: B1 RNA with A25G, C26A, G28A, A30U, U31G
DNA 1: CAATCTGAATTCCGGTCTCCC
DNA 2: TGGTGGCTACGACGGGATT
B31: ACGAAUG (DNA:RNA)
RNA: B1 RNA with G28A, A30U, U31G
DNA 1: CAATCTGAATTCCGGTCTCCC
DNA 2: TGGTGGCTACGACGGGATT
B32: GAGAGCA (DNA:RNA)
RNA: B1 RNA with A25G, C26A, G28A, A29G, A30C, U31A
DNA 1: CAATCTGAATTCCGGTCTCCC
DNA 2: TGGTGGCTACGACGGGATT
B33: CUAAAUG (DNA:RNA)
RNA: B1 RNA with A25C, C26U, G27A, G28A, A30U, U31G
DNA 1: CAATCTGAATTCCGGTCTCCC
DNA 2: TGGTGGCTACGACGGGATT

Changes are numbered by the printed parent chain; changes in the protein carry UniProt numbers. In all, about 16,000 sequences were measured (“ka relative to ugcaugu”: median about 0.096, highest 2% from about 0.35 on). The list comes from a sample in which the highest values are over-represented; it also holds similar and randomly drawn sequences.

This assay has as its target T1, RBFOX1 RRM RbFoxmut (Fox-RRM*). Kind of assay: EMSA; HiTS-Eq, 1 nM pool, 10 min; buffer printed only for the single-RNA assays: 10 mM Tris pH 7.5, 150 mM NaCl, 3.4 mM EDTA, 0.001% NP-40, 30 C. The conditions noted are these: tags: His6 N-terminal (pET28a); label: 5' 32P. Put shortly:
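Purified RbFox RRM (wild type or mutant) was equilibrated for 10 min in 50 µL with 1 nM of a 5′-radiolabelled pool of RNA with 7 randomized nucleotides, its flanks annealed to DNA oligonucleotides, across increasing protein concentrations. Free RNA was separated by 8% native PAGE, excised, reverse-transcribed, PCR-barcoded and sequenced on an Illumina HiSeq 2500. Relative association constants came from read-count changes of each variant against the control reaction, normalised to the cognate motif.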
As for B1, the binding signal is 0.115 KA relative to UGCAUGU.
B2: the binding signal was 0.161 KA relative to UGCAUGU.
The figure for B3 is 0.16 KA relative to UGCAUGU.
Turning to B4, the binding signal is 0.115 KA relative to UGCAUGU.
The value for B5 was 0.795 KA relative to UGCAUGU.
B6: the binding signal was 0.223 KA relative to UGCAUGU.
Turning to B7, the binding signal is 0.222 KA relative to UGCAUGU.
As for B8, the binding signal was 1.07 KA relative to UGCAUGU.
Take B9: the binding signal was 0.138 KA relative to UGCAUGU.
The value for B10 was 0.143 KA relative to UGCAUGU.
In the case of B11, the binding signal was 0.121 KA relative to UGCAUGU.
For the molecule B12, the binding signal is 0.798 KA relative to UGCAUGU.
On to B13, for which the binding signal is 0.177 KA relative to UGCAUGU.
The figure for B14 is 1.15 KA relative to UGCAUGU.
The value for B15 was 0.237 KA relative to UGCAUGU; that for B16 was 0.0991 KA relative to UGCAUGU.
For the molecule B17, the binding signal is 0.095 KA relative to UGCAUGU.
The figure for B18 is 0.0829 KA relative to UGCAUGU.
B19: the binding signal was 0.0793 KA relative to UGCAUGU.
Consider B20, for which the binding signal was 0.114 KA relative to UGCAUGU.
As to B21, the binding signal is 0.0571 KA relative to UGCAUGU.
With B22, the binding signal was 0.0845 KA relative to UGCAUGU.
For B23, the binding signal is 1.43 KA relative to UGCAUGU.
For the molecule B24, the binding signal was 0.234 KA relative to UGCAUGU.
The value for B25 was 0.125 KA relative to UGCAUGU.
For B26, the binding signal is 0.283 KA relative to UGCAUGU.
On to B27, for which the binding signal is 0.314 KA relative to UGCAUGU.
As for B28, the binding signal is 1.12 KA relative to UGCAUGU.
The figure for B29 is 0.278 KA relative to UGCAUGU; for B30 it is 1.5 KA relative to UGCAUGU.
Turning to B31, the binding signal is 1.2 KA relative to UGCAUGU.
Take B32: the binding signal was 0.151 KA relative to UGCAUGU.
With B33, the binding signal was 0.0852 KA relative to UGCAUGU.
